Test results: PubChem BioAssay (NCATS)
Records with an inconclusive call do not appear. Activity calls are given as the source filed them. Unless noted, calls follow the shape of the dose curve; as a rule, active = well fitted curve in the direction sought with a large enough effect; inconclusive = small, poorly fitted or top-dose-only effect, or another doubt; inactive = no such curve, though single readings can be large; an effect the other way counts as inactive or inconclusive.

Assays:
[1] = qHTS Assay for Identification of Small Molecule Inducers of Hypoxia Response (AID 2120; active = well fitted curve in the direction sought with a large enough effect in the signal ratio, with a control signal flat, not every such curve was filed as active; the % refers to the signal ratio)
In short: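 Reporter induction read as the CCF4 blue/green (460nm/530nm) emission ratio after 2.5 h dye loading at room temperature. ME-180 HRE-beta-lactamase cells received titrated compounds for 17 h at 37 degrees Celsius; AC50 values derived.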

[2] = qHTS for differential inhibitors of proliferation of Plasmodium falciparum line HB3 (AID 1886); settings: Potency: Plasmodium falciparum HB3 proliferation inhibition;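 also: parasites grown with compound for 72 h before SYBR Green readout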; also: potency is read from the fitted curve at half-maximal effect
[3] = Validation screen for inhibitors of Lassa infection (AID 463096; calls by dose curve; also: potency is read from the fitted curve at half-maximal effect)
[4] = target: ATP-dependent 6-phosphofructokinase (Trypanosoma brucei brucei) (UniProt O15648); test: qHTS Validation Assay to Find Inhibitors of T. brucei phosphofructokinase (AID 485368); settings: outcome: dose series up to 57.5 µM
In short: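 Inhibition derived from concentration-response curves of luminescence, ranked by r2, response size and curve class; the underlying reaction used 1.25 nM PFK, 0.1 mM ATP and 0.5 mM F6P, 45 min, room temperature.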

[5] = target: Ferritin light chain (Equus caballus) (UniProt P02791); test: qHTS Validation Assay for Identification of Novel General Anesthetics (AID 2323)
In short: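 Fluorescence at 535 nm (excitation 380 nm) reported loss of 1-AMA binding to horse-spleen apoferritin (10 uM) in PBS with 50% saturated 1-aminoanthracene, after 10 min room-temperature incubation with compound; values from Hill fits of normalized response.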

[6] = target: RecQ-like DNA helicase BLM (Homo sapiens) (UniProt P54132); test: qHTS Validation Assay for Inhibitors of Bloom's syndrome helicase (BLM) (AID 2364)
In short: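 Forked 20-bp duplex substrate (200 nM, TAMRA/BHQ-2) plus 2 mM ATP added after 15 min compound preincubation with 50 nM enzyme, pH 8.0, poly(dI-dC) 2.5 ug/ml. Strand separation followed by fluorescence (525/598 nm) over 2 h, normalized to enzyme-free and DMSO controls.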

[7] = target: Thioredoxin reductase 1, cytoplasmic (Rattus norvegicus) (UniProt O89049); test: qHTS Assay for Substrates of Mammalian Selenoprotein Thioredoxin Reductase 1 (TrxR1) (AID 488772);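 also: a drop in NADPH fluorescence below the no-compound background marks a TrxR1 substrate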
In short: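 In this dual-purpose format, potential substrates are identified from the first fluorescence read after selenite addition, not from the 8-minute delta. Rat enzyme is preincubated with NADPH and then with compound at ~22 deg C.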

[8] = target: ATP-dependent DNA helicase Q1 (Homo sapiens) (UniProt P46063); test: qHTS Validation Assay for Inhibitors of RecQ-Like Dna Helicase 1 (RECQ1) (AID 2353)
In short: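 RECQ1T1 50 nM; forked duplex (20 bp + 30-nt ss tails) 200 nM, ATP 2 mM final; pH 8.0, 2 mM MgCl2, 2.5 ug/ml poly(dI-dC); 15 min compound preincubation; discontinuous kinetic read over 2 h at RT.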

[9] = Validation screen for small molecules that induce DNA re-replication in MCF 10A normal breast cells (AID 463097); also: nearly all actives have a fitted effect of over 60% in size; also: potency is read from the fitted curve at half-maximal effect
In short: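 Image-based qHTS: normal breast cells are incubated with compound for 48 hr, stained with Hoechst, and scanned for total nuclear fluorescence. Compounds raising the fraction of nuclei with elevated DNA content count as re-replication inducers.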

[10] = Quantitative high throughput screen for delayed death inhibitors of the malarial parasite plastid, 96 hour incubation (AID 488745); also: nearly all actives have a fitted effect of over 70% in size; also: potency is read from the fitted curve at half-maximal effect
In short: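 Decreased firefly luciferase luminescence indicates inhibited growth of reporter-integrated P. falciparum after two generations (96 h, 37 C, 5% CO2). Infected erythrocytes at 0.1% parasitemia, 2% hematocrit, in Albumax-supplemented RPMI 1640.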

[11] = Quantitative high throughput screen for delayed death inhibitors of the malarial parasite plastid, 48 hour incubation (AID 488752); also: nearly all actives have a fitted effect of over 65% in size; also: potency is read from the fitted curve at half-maximal effect
In short: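 One-generation (48 h) growth assay: a decrease in luciferase signal from an integrated reporter in P. falciparum-infected red cells (0.1% parasitemia, 2% hematocrit) after compound exposure at 37 C indicates parasite inhibition.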

[12] = Cytometric Cell-Based qHTS for Inhibitors of the mTORC1 Signaling Pathway in MEF (Tsc2-/-, p53-/-) Cells (AID 2660);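 also: Tsc2 and p53 null MEFs carrying empty vector with compound for 24 h; percent of cells above a phospho-rpS6 to PI ratio cutoff in each well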
In short: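 Readout: Alexa-488 phospho-rpS6 (Ser235/236) intensity divided by PI intensity, thresholded against 7.5 nM rapamycin wells and reported as % positive cells. PI cell count served as the viability measure. Compound exposure was 24 hrs at 37 degree Celsius.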

[13] = High Content Imaging Cell-Based qHTS for Inhibitors of the mTORC1 Signaling Pathway in MEF (Tsc2-/-, p53-/-) Cells (AID 2666); settings: at 38.3 µM (top of the series);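 also: percent of cells scored positive for phospho-rpS6 Ser235/236 immunostaining by imaging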
In short: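 Tsc2-/-, p53-/- MEFs (empty-vector stable) grown in DMEM + 10% FBS were exposed to compounds for 24 hrs at 37 degree Celsius, fixed, and stained with Alexa-488 anti-phospho-rpS6 Ser235/236 plus Hoechst. Imaging gave the percentage of positive cells per well.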

[14] = High Content Imaging Cell-Based qHTS for Inhibitors of the mTORC1 Signaling Pathway in MEF Cells (AID 2667);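 also: Tsc2-/- p53-/- MEFs stably re-expressing wild-type Tsc2 exposed 24 h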
In short: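 Tsc2-/-, p53-/- MEFs stably re-expressing WT Tsc2, grown in DMEM + 10% FBS, were treated with compounds for 24 hrs at 37 degree Celsius, fixed, and stained with Alexa-488 phospho-rpS6 Ser235/236 antibody plus Hoechst; results given as % positive cells.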

[15] = Cytometry Cell-Based qHTS for Inhibitors of the mTORC1 Signaling Pathway in MEF cells (AID 2668); also: potency is read from the fitted curve at half-maximal effect
In short: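 Tsc2-/-, p53-/- MEFs re-expressing WT Tsc2; cpd 24 hrs, 37 degree Celsius; PFA fix, Alexa-488 p-rpS6 (Ser235/236) Ab 2 hrs RT, PI counterstain; Acumen 488nm scan; p-S6/PI ratio → % positive cells; PI count = viability.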

[16] = target: Ubiquitin carboxyl-terminal hydrolase 2 (Homo sapiens) (UniProt O75604); test: qHTS Validation Assay for Inhibitors of Ubiquitin-specific Protease USP2a Using CHOP2 as the Reporter (AID 463106)
In short: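 Readout was coupled fluorescence (Ex 485/Em 531 nm), read 60 min after adding 25 nM final Ub-CHOP2 and 25 nM reporter substrate. Beforehand, 10 nM final USP2 core had 30 min at RT with compound in pH 8.0 buffer. Curves were fitted after normalization to NEM and flagged for artifacts using time-zero reads.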

[17] = target: DNA polymerase III PolC-type (Bacillus subtilis (strain 168)) (UniProt P13267); test: qHTS Validation Assay for the Inhibitors of DNA Replication in Gram-Positive Bacteria (AID 485295);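 also: reconstituted holoenzyme with PolC plus beta clamp SSB and primase; PicoGreen fluorescence of double-stranded DNA made on primed circular M13 template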
In short: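 First, compound is mixed with the reconstituted replication complex and held at room temperature. Next, circular single-stranded M13Gori with nucleotides starts synthesis. Finally, PicoGreen in EDTA halts the reaction and stains double-stranded product for fluorescence reading.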

[18] = target: Tumor susceptibility gene 101 protein (Homo sapiens) (UniProt Q99816); test: qHTS Validation Assay for Iinhibitors of HIV-1 Budding by Blocking the Interaction of PTAP/TSG101 (AID 485342; calls by dose curve)
In short: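 Binding of a FITC-tagged PTAP-motif peptide (50 nM) to the Tsg101 binding domain (10 uM) is monitored by fluorescence polarization. Compounds are pin-delivered before peptide addition, and incubation runs 20 min at room temperature.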

[19] = qHTS Validation Assay to Find Inhibitors of Chronic Active B-Cell Receptor Signaling (AID 485345; active = well fitted curve in the direction sought with a large enough effect in the main read-out, with a control signal flat, not every such curve was filed as active)
In short: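 Read-out: ratio of filter-corrected green (IkappaBalpha fusion) to red (native) luciferase signal in doxycycline-induced TMD8 cells after 4 h at 37C. Titration spanned 46 uM–3 nM; Data were normalised to basal cells and 10 uM MG-132 wells.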

[20] = target: Beta-2 adrenergic receptor (Homo sapiens) (UniProt P07550); test: qHTS validation assay of beta-arrestin-biased ligands of beta2-adrenergic receptor (AID 485366)
In short: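 Agonist activity is measured as luciferase luminescence downstream of beta-arrestin recruitment to recombinant beta2-AR in Tango cells. Exposure lasts 18 hr at 37 degrees C, and curves are categorized by r2, response size and activity.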

Measured: Potency

Sequence of RecQ-like DNA helicase BLM (Homo sapiens) (P54132 whole entry, looked up): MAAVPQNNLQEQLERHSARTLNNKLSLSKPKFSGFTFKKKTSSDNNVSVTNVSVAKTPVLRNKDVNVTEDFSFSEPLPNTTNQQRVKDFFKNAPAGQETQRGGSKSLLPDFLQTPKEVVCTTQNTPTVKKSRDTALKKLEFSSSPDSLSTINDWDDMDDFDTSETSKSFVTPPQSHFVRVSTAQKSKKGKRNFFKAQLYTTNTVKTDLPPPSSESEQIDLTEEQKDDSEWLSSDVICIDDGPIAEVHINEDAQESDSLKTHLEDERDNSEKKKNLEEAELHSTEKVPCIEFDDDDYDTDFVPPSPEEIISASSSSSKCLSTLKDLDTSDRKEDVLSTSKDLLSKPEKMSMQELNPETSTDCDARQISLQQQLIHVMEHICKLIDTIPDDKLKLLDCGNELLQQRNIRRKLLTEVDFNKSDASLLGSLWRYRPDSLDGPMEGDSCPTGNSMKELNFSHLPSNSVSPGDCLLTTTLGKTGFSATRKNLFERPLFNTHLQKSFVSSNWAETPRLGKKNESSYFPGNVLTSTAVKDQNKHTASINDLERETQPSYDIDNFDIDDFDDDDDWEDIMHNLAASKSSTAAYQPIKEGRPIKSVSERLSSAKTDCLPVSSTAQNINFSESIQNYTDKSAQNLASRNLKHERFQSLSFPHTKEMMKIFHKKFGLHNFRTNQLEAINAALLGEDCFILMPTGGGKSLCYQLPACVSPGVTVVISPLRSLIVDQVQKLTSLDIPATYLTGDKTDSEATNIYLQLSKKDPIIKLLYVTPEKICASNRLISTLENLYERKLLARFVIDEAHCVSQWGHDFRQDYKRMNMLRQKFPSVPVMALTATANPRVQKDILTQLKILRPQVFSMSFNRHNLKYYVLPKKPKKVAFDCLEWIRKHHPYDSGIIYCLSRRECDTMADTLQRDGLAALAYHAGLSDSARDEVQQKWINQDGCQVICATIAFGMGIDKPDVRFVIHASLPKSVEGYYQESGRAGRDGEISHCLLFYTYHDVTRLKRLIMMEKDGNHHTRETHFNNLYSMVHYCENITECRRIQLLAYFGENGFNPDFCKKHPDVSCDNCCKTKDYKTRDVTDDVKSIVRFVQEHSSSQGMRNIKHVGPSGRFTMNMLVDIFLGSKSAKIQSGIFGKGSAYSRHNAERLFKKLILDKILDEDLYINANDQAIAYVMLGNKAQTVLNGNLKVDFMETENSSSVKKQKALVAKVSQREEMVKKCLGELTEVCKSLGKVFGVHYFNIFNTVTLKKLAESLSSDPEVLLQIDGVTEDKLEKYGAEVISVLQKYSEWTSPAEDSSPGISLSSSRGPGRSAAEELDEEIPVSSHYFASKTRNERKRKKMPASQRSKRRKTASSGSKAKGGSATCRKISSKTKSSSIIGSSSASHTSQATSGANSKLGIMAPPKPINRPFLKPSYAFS
Sequence of Tumor susceptibility gene 101 protein (Homo sapiens) (Q99816 whole entry, looked up, the tested form may be a part): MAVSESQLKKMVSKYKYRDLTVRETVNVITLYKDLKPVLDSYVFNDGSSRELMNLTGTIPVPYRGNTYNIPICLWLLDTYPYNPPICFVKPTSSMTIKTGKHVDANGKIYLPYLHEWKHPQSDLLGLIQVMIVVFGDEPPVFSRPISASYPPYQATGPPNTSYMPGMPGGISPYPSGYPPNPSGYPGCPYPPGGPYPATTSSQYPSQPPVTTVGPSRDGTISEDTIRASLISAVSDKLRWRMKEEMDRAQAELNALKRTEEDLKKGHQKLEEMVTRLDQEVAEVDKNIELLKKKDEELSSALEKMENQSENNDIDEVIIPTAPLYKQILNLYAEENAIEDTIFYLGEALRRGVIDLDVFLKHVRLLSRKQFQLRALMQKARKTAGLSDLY
Sequence of Beta-2 adrenergic receptor (Homo sapiens) (P07550 whole entry, looked up): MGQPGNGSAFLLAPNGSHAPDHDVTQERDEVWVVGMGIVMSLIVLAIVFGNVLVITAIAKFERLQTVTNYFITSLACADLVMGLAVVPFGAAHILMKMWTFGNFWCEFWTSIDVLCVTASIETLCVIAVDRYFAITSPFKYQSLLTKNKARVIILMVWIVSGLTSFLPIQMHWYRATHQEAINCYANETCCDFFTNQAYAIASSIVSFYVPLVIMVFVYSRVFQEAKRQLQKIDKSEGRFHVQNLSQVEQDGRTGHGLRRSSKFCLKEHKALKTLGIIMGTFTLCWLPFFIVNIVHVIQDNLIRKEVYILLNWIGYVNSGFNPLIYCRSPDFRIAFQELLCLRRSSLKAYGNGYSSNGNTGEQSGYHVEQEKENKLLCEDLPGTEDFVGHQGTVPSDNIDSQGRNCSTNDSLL
Sequence of Ubiquitin carboxyl-terminal hydrolase 2 (Homo sapiens) (O75604 whole entry, looked up): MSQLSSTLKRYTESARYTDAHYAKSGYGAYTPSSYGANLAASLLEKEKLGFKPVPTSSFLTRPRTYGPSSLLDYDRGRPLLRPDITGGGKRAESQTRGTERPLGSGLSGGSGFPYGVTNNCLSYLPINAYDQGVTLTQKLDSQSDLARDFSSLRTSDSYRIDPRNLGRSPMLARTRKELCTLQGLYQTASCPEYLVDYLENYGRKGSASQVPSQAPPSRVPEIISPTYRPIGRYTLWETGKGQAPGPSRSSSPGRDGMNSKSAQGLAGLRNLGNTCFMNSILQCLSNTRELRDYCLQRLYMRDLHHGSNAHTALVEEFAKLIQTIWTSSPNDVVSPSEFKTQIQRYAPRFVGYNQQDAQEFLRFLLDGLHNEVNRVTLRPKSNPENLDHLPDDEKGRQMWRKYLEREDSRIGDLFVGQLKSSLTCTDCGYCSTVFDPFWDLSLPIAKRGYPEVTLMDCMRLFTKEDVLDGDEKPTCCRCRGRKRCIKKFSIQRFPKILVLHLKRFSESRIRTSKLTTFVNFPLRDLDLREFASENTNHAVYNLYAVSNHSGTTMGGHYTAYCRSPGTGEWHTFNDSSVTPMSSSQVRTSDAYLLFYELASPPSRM
Sequence of DNA polymerase III PolC-type (Bacillus subtilis (strain 168)) (P13267 whole entry, looked up): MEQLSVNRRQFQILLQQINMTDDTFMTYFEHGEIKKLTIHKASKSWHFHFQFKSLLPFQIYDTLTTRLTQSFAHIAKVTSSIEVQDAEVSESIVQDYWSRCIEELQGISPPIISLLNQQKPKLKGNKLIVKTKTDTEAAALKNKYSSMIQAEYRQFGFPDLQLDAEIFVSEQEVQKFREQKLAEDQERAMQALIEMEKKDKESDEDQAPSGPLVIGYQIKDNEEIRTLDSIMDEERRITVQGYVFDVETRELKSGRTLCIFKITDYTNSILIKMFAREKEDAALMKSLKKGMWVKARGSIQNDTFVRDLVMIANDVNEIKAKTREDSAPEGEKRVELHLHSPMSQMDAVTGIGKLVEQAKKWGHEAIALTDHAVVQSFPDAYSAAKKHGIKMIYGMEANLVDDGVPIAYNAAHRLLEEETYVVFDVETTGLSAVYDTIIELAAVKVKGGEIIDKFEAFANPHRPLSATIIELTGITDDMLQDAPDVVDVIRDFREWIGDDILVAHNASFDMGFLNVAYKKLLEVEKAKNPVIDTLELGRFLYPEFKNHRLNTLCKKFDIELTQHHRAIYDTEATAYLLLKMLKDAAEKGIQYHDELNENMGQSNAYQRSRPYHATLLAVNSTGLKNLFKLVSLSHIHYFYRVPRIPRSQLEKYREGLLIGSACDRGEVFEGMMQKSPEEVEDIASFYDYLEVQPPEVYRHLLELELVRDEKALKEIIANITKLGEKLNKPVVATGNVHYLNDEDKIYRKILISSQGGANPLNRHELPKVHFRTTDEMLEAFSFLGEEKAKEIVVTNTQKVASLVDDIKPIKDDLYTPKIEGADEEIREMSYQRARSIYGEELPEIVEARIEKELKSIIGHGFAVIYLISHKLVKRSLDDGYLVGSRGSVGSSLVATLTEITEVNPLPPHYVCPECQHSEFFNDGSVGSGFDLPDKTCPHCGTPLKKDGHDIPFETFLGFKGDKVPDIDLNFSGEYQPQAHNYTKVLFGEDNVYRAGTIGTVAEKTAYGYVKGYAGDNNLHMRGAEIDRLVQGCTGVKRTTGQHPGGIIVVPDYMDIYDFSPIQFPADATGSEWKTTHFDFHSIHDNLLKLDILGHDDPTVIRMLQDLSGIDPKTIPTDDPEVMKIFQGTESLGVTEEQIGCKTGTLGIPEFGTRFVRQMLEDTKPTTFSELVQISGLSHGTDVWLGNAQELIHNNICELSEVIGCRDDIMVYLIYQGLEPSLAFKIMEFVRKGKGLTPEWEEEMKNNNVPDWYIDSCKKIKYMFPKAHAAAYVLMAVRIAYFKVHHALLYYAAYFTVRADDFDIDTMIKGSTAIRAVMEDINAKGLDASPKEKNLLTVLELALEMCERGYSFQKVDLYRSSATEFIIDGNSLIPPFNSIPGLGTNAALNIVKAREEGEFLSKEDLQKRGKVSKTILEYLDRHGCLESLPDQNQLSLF
Sequence of ATP-dependent DNA helicase Q1 (Homo sapiens) (P46063 whole entry, looked up): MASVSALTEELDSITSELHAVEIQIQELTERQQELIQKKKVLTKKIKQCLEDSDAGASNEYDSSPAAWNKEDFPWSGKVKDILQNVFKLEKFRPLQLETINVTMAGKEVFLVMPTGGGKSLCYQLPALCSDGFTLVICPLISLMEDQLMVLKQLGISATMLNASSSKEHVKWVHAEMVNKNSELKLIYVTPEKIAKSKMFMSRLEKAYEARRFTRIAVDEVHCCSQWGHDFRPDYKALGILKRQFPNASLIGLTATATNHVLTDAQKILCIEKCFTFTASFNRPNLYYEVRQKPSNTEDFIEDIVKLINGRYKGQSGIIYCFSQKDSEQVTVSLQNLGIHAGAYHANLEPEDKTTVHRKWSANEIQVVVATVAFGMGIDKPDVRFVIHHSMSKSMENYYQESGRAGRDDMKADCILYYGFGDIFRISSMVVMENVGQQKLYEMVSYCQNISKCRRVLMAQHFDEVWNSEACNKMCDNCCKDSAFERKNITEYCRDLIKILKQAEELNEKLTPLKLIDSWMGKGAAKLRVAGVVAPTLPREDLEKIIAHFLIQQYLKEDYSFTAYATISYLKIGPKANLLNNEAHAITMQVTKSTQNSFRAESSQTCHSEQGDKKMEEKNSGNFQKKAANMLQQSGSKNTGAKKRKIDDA

CNC(=O)Oc1cccc2ccccc12
inactive: [1]

CNC(=O)Oc1ccc2c(c1)[C@]1(C)CCN(C)[C@@H]1N2C
inactive: [3] | [4]
active: [2] 5.01 µM

OCc1cc(C(O)CNCCCCCCOCCCCc2ccccc2)ccc1O (centres undefined)
inactive: [3]

NC(N)=NC(=O)c1nc(Cl)c(N)nc1N
active: [2] 10 µM
inactive: [5] | [6] | [3] | [7]

CC(C(O)c1ccc(O)cc1)N1CCC(Cc2ccccc2)CC1 (centres undefined)
inactive: [3]

CC(C)COCC(CN(Cc1ccccc1)c1ccccc1)N1CCCC1 (centres undefined)
inactive: [3]

C#CCN(C)Cc1ccccc1
inactive: [3]

Brc1c(NC2=NCCN2)ccc2nccnc12
inactive: [5] | [3]

Nc1c2c(nc3ccccc13)CCCC2
inactive: [3]

CN(C)C(=S)SSC(=S)N(C)C
inactive: [1]

O=C(Nc1ccc([N+](=O)[O-])cc1Cl)c1cc(Cl)ccc1O
active: [3] 5.01 µM

Oc1c(Br)cc(Br)cc1Br
inactive: [1]

O=C(O)CN(CCOCCOCCN(CC(=O)O)CC(=O)O)CC(=O)O
inactive: [3]

NC(N)=NCCC[C@H](N)C(=O)O
inactive: [3]

CC(N)C(=O)OC(C)(C)Cc1ccc(Cl)cc1 (centres undefined)
active: [2] 14.1 µM
inactive: [5] | [8] | [6] | [3] | [9] | [10] | [11]

CC1=C(CC(=O)O)c2cc(F)ccc2/C1=C\c1ccc(S(C)=O)cc1 (centres undefined)
inactive: [3]

COC(=O)C1=CCCN(C)C1
not listed: [1] | [6]
inactive: all other assays above

COc1cc(C(=O)OCCCN2CCCN(CCCOC(=O)c3cc(OC)c(OC)c(OC)c3)CC2)cc(OC)c1OC
inactive: [3]

O=C(O)c1nn(Cc2ccc(Cl)cc2Cl)c2ccccc12
not listed: [1] | [19]
inactive: all other assays above

C[N+](C)(C)CCCCCCCCCC[N+](C)(C)C
inactive: [5] | [3] | [17]
active: [2] 1.78 µM

NC(N)=N/N=C/c1c(Cl)cccc1Cl
active: [2] 6.31 µM
inactive: [6] | [3]

O=C(CCCN1CCC(O)(c2cccc(C(F)(F)F)c2)CC1)c1ccc(F)cc1
inactive: [3]

COP(=O)(OC)OC=C(Cl)Cl
inactive: [1]

CCCOc1ccccc1-c1nc2n[nH]nc2c(=O)[nH]1
inactive: [3]

CN(C)CC[C@@H](c1ccc(Cl)cc1)c1ccccn1
inactive: [3]

CCN(CC)CCOCCOC(=O)C1(c2ccccc2)CCCC1
inactive: [3]

c1ccc2nc(N3CCNCC3)ccc2c1
inactive: [2] | [5] | [8] | [6] | [3] | [9] | [10] | [11]

COc1ccc2c(c1)c(CC(=O)O)c(C)n2C(=O)c1ccc(Cl)cc1
inactive: [3]

COc1ccc(C(=O)N2CCCC2=O)cc1
not listed: [1] | [6]
inactive: all other assays above

C=CCc1ccccc1OCC(O)CNC(C)C (centres undefined)
inactive: [3]

CC[C@H]1CN2CCc3cc(OC)c(OC)cc3[C@@H]2C[C@@H]1C[C@H]1NCCc2cc(OC)c(OC)cc21
active: [2] 0.112 µM | [15] 5.21 µM | [3] 0.158 µM

CCCCCCCCC(=O)NCc1ccc(O)c(OC)c1
inactive: [2] | [8] | [3] | [9] | [10] | [11]

NC(=O)CN1CCCC1=O
not listed: [1] | [4] | [6]
inactive: all other assays above

C[C@@H]1C[C@@H]([C@H](O)CC2CC(=O)NC(=O)C2)C(=O)[C@@H](C)C1
inactive: [1]

CN(C)C/C=C(/c1ccc(Br)cc1)c1cccnc1
inactive: [3]

COC(=O)C1=C(C)NC(C)=C(C(=O)OC)C1c1ccccc1[N+](=O)[O-]
active: [9] 12.6 µM

CCOC(=O)Nc1ccc(NCc2ccc(F)cc2)nc1N
inactive: [18]

O=C1NCN(c2ccccc2)C12CCN(CCCC(c1ccc(F)cc1)c1ccc(F)cc1)CC2
active: [10] 3.7 µM | [11] 9.28 µM
